From PubChem BioAssay
Vaccinia mCherry: qHTS for Stage-Specific Inhibitors of Vaccinia Orthopoxvirus: mCherry Reporter Primary qHTS; Vaccinia virus mCherry reporter infection, fluorescence; Potency, µM (titrated, usually from 36.5 µM), most hits filed as inhibitors; 310,000 tested, 0.63% active; calls by dose curve; tested in A549 cells; further: nearly all actives have a fitted effect of over 35% in size
Lassa entry inh: qHTS for Inhibitors of binding or entry into cells for Lassa Virus. 300,000 tested, 1.2% active. AID 540256, 2011. Potency, µM (series often up to 37.9 µM), actives largely listed as inhibitors. Lassa virus pseudotype entry inhibition, cell reporter; calls by dose curve; tested in HEK293 cells; further: nearly all actives have a fitted effect of over 50% in size
MARV entry inh: qHTS for inhibitors of binding or entry into cells for Marburg Virus. AID 540276, 2011. Potency, µM (doses to about 37.8 µM), hits mostly inhibitors. Marburg virus pseudotyped entry inhibition, cell reporter. 300,000 tested, 1.8% active; calls by dose curve; tested in HEK293 cells
VACV Venus inh: qHTS for Stage-Specific Inhibitors of Vaccinia Orthopoxvirus: Venus Reporter Primary qHTS. Vaccinia virus Venus reporter expression, fluorescence. Potency, µM (top dose mostly 36.5 µM), actives largely listed as inhibitors. 330,000 tested, 0.46% active; calls by dose curve; tested in A549 cells; further: nearly all actives have a fitted effect of over 30% in size
HCV inhibitor: qHTS Assay for Inhibitors of Hepatitis C Virus (HCV). Huh7.5.1 HCVcc-Cre infection, luciferase reporter, 44 h. Potency, µM (series often up to 41.8 µM), hits mostly inhibitors. 340,000 tested, 3.4% active. AID 651820, 2012; active means well fitted inhibition curve with a large enough effect; inconclusive means small, poorly fitted or top-dose-only effect, or another doubt; inactive means no such curve, though single readings can be large or run the other way
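Luciferase read-out (15 sec integration) after a 15 min room-temperature substrate step quantifies HCVcc-Cre infection. Cells, 1,000 per well, had compound added 4 h post-plating, then virus at ~0.5 moi, and were cultured 44 h.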
FMDV antiviral: High Throughput Screening for Foot and Mouth Disease Virus Antivirals; FMDV antiviral cell-based qHTS; Potency, µM (top dose mostly 57.9 µM), usual class: inhibitors; 410,000 tested, 1.2% active; calls by dose curve; tested in HEK293T cells; further: read-out not given here; nearly all actives have a fitted effect of over 45% in size
Numbers stand for hits; i = inactive; ? = inconclusive; nt = no result given; [ ] = another dose, or the depositor's remark. The list is not random: actives were taken first. Their share in the collection is about 5.3%.

SMILES	Vaccinia mCherry	Lassa entry inh	MARV entry inh	VACV Venus inh	HCV inhibitor	FMDV antiviral
Cc1cccc(C(=O)N/N=C/c2ccc[nH]2)c1	i	i	i	i	?	i
COCCn1c(=O)c(-c2cccc(C#N)c2)nc2cnc(OCc3ccccc3)nc21	nt	nt	nt	nt	nt	i
O=C1[C@H]2[C@H]3[C@H](O)[C@H](O)C/C(=N/OCc4ccccc4)[C@H]3CC[C@@H]2C(=O)N1Cc1ccc2c(c1)OCO2	nt	nt	i	nt	nt	nt
O=C1NC(=O)C(=Cc2ccc(Sc3ccccc3)o2)C(=O)N1	i[7.34 µM]	i	i	i[7.34 µM]	i	22.4µM
CCOC(=O)c1ccc(NC(=O)c2cc3c(s2)CCC3)cc1	i	i	i	i	7.9µM	i
CCOC(=O)c1[nH]c(C)c(C(=O)Nc2ccccc2C)c1C	nt	nt	i	nt	?	i
CCOC(=O)c1c(C)oc(=O)c(CC)c1O	i	nt	nt	i	nt	i
COC(=O)[C@@H]1CCCN1C(=O)c1c(OC)cc(=O)n2c1CCN(Cc1cc(OC)ccc1F)CC2	i	nt	nt	i	nt	i
CCN(CC)C(=O)[C@H]1C[C@H](CC(=O)NCCCn2ccnc2)C(=O)N2CCc3c([nH]c4cc(-c5ccco5)ccc34)[C@]12C	i	nt	nt	i	i	i
COc1ccc(Cl)cc1NC(=O)c1cnc(N2CCCCC2)c2ccccc12	i	i	nt	i	nt	i
COc1cc2sc3cc(NCc4ccc(C)o4)ccc3c(=O)c2cc1OC	?	nt	nt	i	3.5µM	i
CN(C)c1ccc(CNC(=O)c2cc3cc(S(=O)(=O)N4CCCCC4)ccc3n2C)cc1	i	10µM	nt	i	nt	i
CN1\C(=C/C=C/C=C/C=[N+](C)C)C(C)(C)c2ccccc21	nt	?	?	nt	i	15.8µM
O=C(N/N=C/c1ccc[nH]1)c1cccc(Br)c1	?	?	?	i	4.5µM	i
COc1ccccc1CNC(=O)c1cc(C2CC2)nc2c1cnn2C(C)C	i	i	?	i	1µM	i
Cc1[nH]nc2c1[C@@H](CCc1ccccc1)C(C#N)=C(N)O2	nt	nt	i	nt	nt	nt
N#Cc1ccc(OCc2c(-c3ccccc3)nnn2CC(=O)O)cc1	i	nt	nt	i	nt	i
CNc1ccccc1C(C)(C)c1cc(-c2ccc(F)cc2)no1	?	i	?	i	4µM	?
COC(=O)[C@]12CCCCC=C1N(Cc1cccc3ccccc13)C(=O)[C@H](CC(=O)N1CCSCC1)C2	i	nt	nt	i	nt	i
CCCC(=O)NC(c1cccs1)c1cc(Cl)c2cccnc2c1O (centres undefined)	i	?	3.55µM	i	3.16µM	i
Cc1cccc(C)c1NC(=O)CN(C)C(=O)c1ccc(-c2cccc(C(F)(F)F)c2)o1	i	5.62µM	?	i	?	i
CCOC(=O)c1c(C)[nH]c(C(=O)C(C)Cl)c1C (centres undefined)	?	i	?	?	i	i
COC(=O)c1ccc(CSc2ncnc3c2sc2nc(N4CCOCC4)c4c(c23)CCCC4)o1	nt	i	i	nt	i	i
COc1ccc(NC(=O)[C@@H]2CC=C[C@@H]3CCN(Cc4ccccc4)C(=O)[C@@H]32)cc1	i	nt	nt	i	i	i
CC1CCCC(=O)CCC/C=C/c2cc(O)cc(O)c2C(=O)O1 (centres undefined)	i	nt	nt	i	nt	i
SMILES	Vaccinia mCherry	Lassa entry inh	MARV entry inh	VACV Venus inh	HCV inhibitor	FMDV antiviral
CC1=C(C(=O)OC2CCCC2)C(c2c(Cl)cccc2Cl)CC(=O)N1 (centres undefined)	i	i	i	i	nt	i
COc1ccccc1C(=O)N[C@@H]1c2ccccc2C2(CCN(Cc3cnn(C)c3C)CC2)[C@H]1O	i	nt	nt	i	nt	i
CCCC(=O)NC(c1ccc2c(c1)OCO2)c1cc(Cl)c2cccnc2c1O (centres undefined)	12.6µM	?	?	?	1.12µM	i
CCCNC(=O)N1CCN(c2nc(C(C)C)c3c(c2C#N)CC(C)(C)OC3)CC1	i	nt	nt	?	?	?
CCOC(=O)c1c(C)[nH]c(C(=O)OCc2c(C)noc2C)c1C	nt	i	?	?	11.2µM	?
Cc1cc2cc(CN(CCN(C)C)C(=S)NCc3ccco3)c(=O)[nH]c2cc1C	i	i	?	i	i	i
COc1cccc(N2CCN(C(=O)c3cccc(-n4c(C)nc5cccnc54)c3)CC2)c1	i	i	nt	i	nt	28.2µM
CCOc1ccccc1-c1cc(C(=O)N/N=C/c2ccc(O)c(OC)c2)c2ccccc2n1	13µM	7.1µM	?	i	i	?
COc1ccc(-n2c(SCC(=O)Nc3nnc(C)s3)nc3c([nH]c4ccccc43)c2=O)cc1	i	i	nt	i	nt	i
C[C@@H]1CN([C@H](C)CO)C(=O)c2cc(NS(=O)(=O)c3ccc(F)cc3)ccc2O[C@@H]1CN(C)Cc1ccc(Cl)c(Cl)c1	?	nt	nt	10µM	6.31µM	?
Cc1nnc(N2CCN(c3ccccc3)CC2)c2c1nnn2Cc1ccc(F)cc1	i	i	i	i	nt	?
CC(C)OC(=O)c1ccc(NCc2cc(O)ccc2O)cc1	?	13µM	2µM	i	3.5µM	6.3µM
Cc1ccc(-n2ncc(C(=O)Nc3cc(Cl)ccc3Cl)c2C2CCNCC2)cc1	i	?	?	i	12.6µM	i
CCOC(=O)c1c(C)oc2c1c(C=NCc1ccccn1)c(O)c1ccccc12	i	14µM	?	i	4.5µM	i
CCNc1nc(N)nc(-c2cc(Cl)ccc2O)n1	10µM	?	?	10µM	?	i
COc1ccc(NC(=O)CSC2=Nc3ccccc3N=C(c3ccc(F)cc3)C2)cc1OC	i	i	nt	i	nt	?
CC(O)[C@@]1(O)CC[C@H]2[C@@H]3CC[C@H]4C[C@@H](O)CC[C@]4(C)C3=CC[C@@]21C (some centres undefined)	i	nt	nt	i	i	i
COc1cccc(/C=N/NC(=O)CSCC(=O)Nc2ccccc2)c1O	nt	?	20.6µM	nt	25.1µM	i
COc1ccc(NC(=O)CCCSc2nc(-c3ccco3)cc(C(F)(F)F)n2)cc1OC	i	i	?	i	16µM	i
Cc1cccc(COCC(Cc2ccccc2)N2CCN(C(=O)c3ccc(Cl)c(Cl)c3)CCC2=O)c1 (centres undefined)	?	15µM	i	?	?	?
O=C(CN1C(=O)c2cccnc2Oc2ccc(Cl)cc21)NCCCc1ccccc1	nt	nt	nt	nt	11µM	i
CCc1nc2c(OCc3ccc(Cl)cc3)cccn2c1N(C)C(=O)c1ccco1	?	nt	nt	?	nt	28µM
COc1ccc(CN2CCOc3ccc(CN4CCC(O)(c5cccnc5)CC4)cc3C2)c(C)c1C	i	nt	nt	i	nt	i
COc1cccc(NC(=O)[C@@H]2CC(=O)n3cnnc3S2)c1	nt	nt	i	nt	nt	nt
CCCN(CC(=O)Nc1ccccc1OC)C(=O)c1cc(-c2ccccc2)nn1-c1ccccc1	nt	nt	nt	nt	11µM	i
Cc1ccc(Cl)cc1N1CCN(C(=O)COc2ccc(S(=O)(=O)NC(C)C)cc2)CC1	?	nt	nt	?	10µM	?
CCOC(=O)Nc1sc2c(c1C(=O)OCC)CCC2	nt	i	i	nt	i	i
O=c1ccc2ccc(Oc3ccc([N+](=O)[O-])cc3Cl)cc2o1	i	i	?	i	11µM	i
Cc1ccc(CN2C[C@@H](Sc3nc(C)cc(C)n3)C[C@H]2C(=O)N2CCN(c3ccccc3F)CC2)cc1	i	nt	nt	i	nt	i
O=C(NCc1ccccc1)c1ccc(NC(=O)c2nsc3ccccc23)cc1	i	i	nt	i	nt	i
